In PubChem BioAssay AID743395 (Broad Institute, 2014):
The campaign covered roughly 1,200 compounds. About 480 (40%) were called active. No rule for the calls is given here. The set was probably picked from earlier hits. Only a sample is shown. Measured potencies and affinities stand elsewhere.

Experiment: viability loss in human hepatoma cells – cell-based, CellTiter-Glo luminescence, cherry-pick, set 2, cytotoxicity control, dose response (AID 743395)
Details: HepG2 viability, CellTiter-Glo ATP luminescence, 72 h; series mostly up to 26 µM

Structure (SMILES)	outcome
COc1ccc(CCC(=O)N2CCN(S(=O)(=O)c3ccc(OC(F)(F)F)cc3)CC2)cc1	inactive
CCS(=O)(=O)N1CC(=O)N2[C@H](CO)[C@@H](c3ccc(C#CCC(C)C)cc3)[C@@H]2C1	inactive
CS(=O)(=O)N1CC(=O)N2[C@H](C1)[C@H](c1ccc(C#Cc3ccc(F)cc3)cc1)[C@@H]2CO	inactive
CCS(=O)(=O)N1CC(=O)N2[C@H](C1)[C@@H](c1ccc(C#CCC(C)C)cc1)[C@@H]2CO	inactive
COc1cc(SC)ccc1C(=O)N1CCN(c2ccccc2OC)CC1	inactive
COc1ccccc1N1CCN(/N=C/C=C\c2ccccc2[N+](=O)[O-])CC1	inactive
Cc1ccc(C(=O)NCC(=O)OCC(=O)NC(C)c2ccccc2)s1 (configuration not stated)	inactive
C[C@@H]1CN([C@@H](C)CO)C(=O)Cc2cc(N(C)C)ccc2O[C@@H]1CN(C)Cc1ccccc1	inactive
C[C@@H]1CN([C@@H](C)CO)C(=O)Cc2cc(NC(=O)Nc3ccc(C(F)(F)F)cc3)ccc2O[C@H]1CN(C)C(=O)Nc1ccccc1	inactive
C[C@@H]1CN([C@@H](C)CO)C(=O)c2cccc(NC(=O)Nc3ccc4c(c3)OCO4)c2O[C@H]1CN(C)S(=O)(=O)c1ccccc1	inactive
C[C@H]1CCCCO[C@H](CN(C)C(=O)Cc2ccccc2)[C@@H](C)CN([C@@H](C)CO)C(=O)c2cc(N(C)C)ccc2O1	inactive
C[C@@H]1CN([C@H](C)CO)C(=O)c2cc(NC(=O)Cc3cn(C)c4ccccc34)ccc2O[C@@H]1CN(C)Cc1ccc(Cl)c(Cl)c1	inactive
C[C@H](CO)N1C[C@H](C)[C@H](CN(C)Cc2ccc(Cl)c(Cl)c2)Oc2ccc(NC(=O)C3CCCCC3)cc2CC1=O	inactive
C[C@@H]1CN([C@@H](C)CO)C(=O)c2cc(NC(=O)Nc3cccc4ccccc34)ccc2O[C@@H](C)CCCCO[C@@H]1CN(C)Cc1ccc2c(c1)OCO2	inactive
CCNC(=O)C1CCCN(C(=O)c2cc(F)ccc2C)CC1 (configuration not stated)	inactive
CCNC(=O)C1(C)CCN(C(=O)c2cc(F)ccc2C)C1 (configuration not stated)	inactive
Cc1cccc(CC(=O)Nc2cccnc2)c1	inactive
CN1c2ccc(-c3ccc(C#N)cc3)cc2[C@H]2[C@H](CCN2S(=O)(=O)c2cccc(F)c2)[C@@H]1CO	inactive
CN1c2ccc(-c3ccc(C#N)cc3)cc2[C@H]2[C@H](CCN2S(=O)(=O)c2cccc(F)c2)[C@H]1CO	inactive
O=C(O)C1=C[C@@H](O)[C@@H](O)[C@H](O)C1	inactive
CCOCCOC(=O)COC(=O)c1ccccc1NC(=O)c1ccccc1	inactive
COc1ccc(C(=O)c2cc(OC)c(OC)c(OC)c2)cc1OC	inactive

Structure (SMILES)	outcome
COc1ccc(C(=O)Nc2ccccc2C(=O)Nc2ccccc2)cc1	inactive
Cc1nc(NCc2cccnc2)c2c3c(sc2n1)CCCC3	inactive
COc1ccc(-c2cc(=O)c3c(O)cc(O)cc3o2)cc1	inactive
O=C1NC(=Nc2cccnc2)S/C1=C/c1ccc(F)cc1	inactive
Cn1cccc1/C=C1\SC(=Nc2ccc(O)cc2)NC1=O	inactive
C=CC[C@@H](CC(=O)N(CCO)Cc1ccccc1)C(=O)N[C@H](COC(=O)[C@H](CC=C)CC(=O)OC(C)(C)C)Cc1c[nH]c2ccccc12	inactive
CC(C)CC#Cc1ccc([C@H]2[C@H](CO)N3C(=O)CN(C(=O)Nc4cc(F)ccc4F)C[C@@H]23)cc1	inactive
CCCC#Cc1ccc([C@H]2[C@H](CO)N3C(=O)CN(C(=O)Nc4cc(F)ccc4F)C[C@@H]23)cc1	inactive
CCCNC(=O)N1[C@H](C#N)[C@H](c2ccc(C#Cc3ccc(F)cc3)cc2)[C@@H]1CO	inactive
O=C(Nc1cc(F)ccc1F)N1CC(=O)N2[C@@H](CO)[C@H](c3ccc(C#CC4CCCCC4)cc3)[C@@H]2C1	inactive
Cc1ccc(-c2cccc(CN3CCN(C(C)C)C(CCO)C3)c2)o1 (configuration not stated)	inactive
COc1cc(-c2noc(C)c2C#Cc2ccsc2)cc(OC)c1OC	inactive
COc1cc(-c2noc(C)c2C#Cc2ccccn2)cc(OC)c1OC	inactive
CCN1CCCC(OC(=O)c2cc(-c3ccccc3Cl)nc3ccccc23)C1 (configuration not stated)	inactive
CCOc1ccc(-c2cc(C(=O)N/N=C/c3ccc(O)cc3)c3ccccc3n2)cc1	inactive
O=C(CCC(=O)N1CCOc2ccc(Cl)cc21)N1CCN(c2ccccn2)CC1	inactive
COC(=O)Cc1c(O)ccn(Cc2ccc(Cl)c(Cl)c2)c1=O	inactive
CN1C(=O)c2cc(NC(=O)c3ccc(Cl)cc3)ccc2OC[C@@H]2O[C@H](CC(=O)NCc3cccc(F)c3)CC[C@H]21	inactive
CCN(CC(=O)Nc1ccc(NC(C)=O)cc1)C(=O)c1ccc(N2CCC(C)CC2)c([N+](=O)[O-])c1	inactive
Cc1c(CCC(=O)O)c(=O)oc2c(C)c(OCc3ccccc3Cl)ccc12	inactive
COc1ccc(C(C)=O)cc1CS(=O)(=O)CC(=O)NCCc1c[nH]c2ccccc12	inactive
O=C(CN(Cc1ccco1)Cc1ccco1)Nc1cc(S(=O)(=O)N2CCCCC2)ccc1Cl	inactive

Structure (SMILES)	outcome
Cc1c(OCC(=O)NCCN2CCOCC2)ccc2c3c(c(=O)oc12)CCC3	inactive
Oc1cc2c(cc1O)C(c1ccccc1)CNCC2 (configuration not stated)	inactive
COc1ccc(OC)c(C2CC(c3ccccc3)=NN2C(=S)Nc2ccccc2)c1 (configuration not stated)	inactive
CCOc1ccc(N(CC)C(=O)COc2cc(=O)n(C)c3ccccc23)cc1	inactive
CCOC(=O)c1c(C)[nH]c(C)c1C(=O)COC(=O)c1ccc([N+](=O)[O-])s1	inactive
C/C=C/c1ccc([C@H]2[C@@H](CO)N(C(=O)COC)[C@@H]2CNC(=O)CC)cc1	inactive
Cc1cc(/C=N/NC(N)=S)c(O)c(/C=N/NC(N)=S)c1	inactive
Cc1cc2c(cc1C)C(c1ccccc1OC(C)C)CC(=O)N2 (configuration not stated)	inactive
O=C(Nc1ccccc1)c1nc[nH]c1C(=O)Nc1ccccc1F	inactive
CN(CC(=O)Nc1cccc(S(=O)(=O)N2CCCC2)c1)CC(=O)Nc1ccc(F)c(F)c1F	inactive
COc1cccc(-c2cccc(-c3nc(C(=O)NCC(F)(F)F)cc4c3[C@H](CCO)N([S@@](=O)C(C)(C)C)C4)c2)c1	inactive
N#Cc1nc(NCC(F)F)nc(Nc2cc(F)cc(F)c2)n1	inactive
COCCCNc1nnc(Cc2ccc(Cl)cc2)c(=O)[nH]1	inactive
N#CCC(=O)N/N=C/c1cn(Cc2cccc3ccccc23)c2ccccc12	inactive
O=C(CN1CCN(S(=O)(=O)c2ccccc2)CC1)Nc1ccccc1Cl	inactive
COc1ccc2oc(C(=O)N3CCN(C(=O)c4ccco4)CC3)c(C)c2c1	inactive
COc1ccc(NC(=O)c2ccc(NC(=O)c3nc4nccc(C)n4n3)cc2)cc1	inactive
CCCc1nc2ccccc2c(C(=O)OCC(=O)NCc2ccc3c(c2)OCO3)c1CC	inactive
Cc1ccc(S(=O)(=O)N2CCOCC2)cc1NC(=O)COC(=O)c1ccc(Cl)nc1	inactive
COc1ccc(CC(=O)Nc2nccs2)cc1S(=O)(=O)N1CCOCC1	inactive
C[C@H](CO)N1C[C@H](C)[C@H](CN(C)C(=O)NC2CCCCC2)Oc2ncc(-c3cc4ccccc4o3)cc2C1=O	inactive
C[C@@H]1CN([C@H](C)CO)C(=O)c2cc(NC(=O)Cc3ccccc3)ccc2O[C@@H]1CN(C)S(C)(=O)=O	inactive

Structure (SMILES)	outcome
COc1ccc(S(=O)(=O)Nc2ccc3c(c2)C(=O)N([C@@H](C)CO)C[C@@H](C)[C@H](CN(C)Cc2ccc(Oc4ccccc4)cc2)O3)cc1	inactive
Cc1ccc(S(=O)(=O)N(C)C[C@@H]2OCCCC[C@@H](C)Oc3ccc(NS(=O)(=O)c4ccc(Cl)cc4)cc3C(=O)N([C@@H](C)CO)C[C@@H]2C)cc1	inactive
COc1ccc(S(=O)(=O)Nc2ccc3c(c2)C(=O)N([C@H](C)CO)C[C@@H](C)[C@@H](CN(C)Cc2ccc(C(F)(F)F)cc2)O3)cc1	inactive
Cc1ccc(S(=O)(=O)Nc2ccc3c(c2)C(=O)N([C@@H](C)CO)C[C@H](C)[C@H](CN(C)S(=O)(=O)c2ccc(C)cc2)OCCCC[C@@H](C)O3)cc1	inactive
CCCNC(=O)N1[C@H](CO)[C@@H](c2ccc(C3=CCCC3)cc2)[C@@H]1CN(C)C(C)=O	inactive
N#C[C@@H]1[C@H](c2ccc(-c3cccc(F)c3)cc2)[C@H](CO)N1C(=O)NC1CCCC1	inactive
CCOc1ccccc1N1CCN(C(=O)c2cc3ccccc3cc2OC)CC1	inactive
Cc1nn(C)c(C)c1/C=C/C(=O)O	inactive
COc1cc(/C=C/C(=O)O)cc(S(=O)(=O)Nc2ccc3cn[nH]c3c2)c1OC	inactive
O=C(CSC1=NNC(c2ccccn2)S1)Nc1ccccc1 (configuration not stated)	inactive
COc1ccc(C)cc1NC(=O)CNC(c1ccccc1)c1ccc(C)cc1 (configuration not stated)	inactive
CN(C)S(=O)(=O)c1ccc2c(c1)/C(=C/c1cc3c([nH]1)CCCC3)C(=O)N2	inactive
COC(=O)Cn1c(=NC(=O)c2cc(-c3cccs3)nc3ccccc23)sc2cc(S(N)(=O)=O)ccc21	inactive
CN(c1ccc(O)cc1)c1nc(-c2cccs2)cs1	inactive
C=CCN=c1scc(C)n1/N=C/c1ccc(O)c(O)c1	inactive
COCOc1cccc(CN2CCC(C)(Oc3cccc(C#N)c3)C2)c1 (configuration not stated)	inactive
O=C(NCc1cccs1)c1cc(-c2ccccc2)nn1CC1CC(c2cccc([N+](=O)[O-])c2)=NO1 (configuration not stated)	inactive
C=CCN1C(=O)/C(=C/C=C2/N(CC)c3ccc(S(=O)(=O)N(C)C)cc3N2CC)SC1=S	inactive
COc1ccc(C2CN=NC23CCc2ccccc2C3=O)cc1 (configuration not stated)	inactive
CCOc1ccc(Cl)cc1C1=CC(=O)C[C@H](c2ccc(OC)cc2)C1	inactive
COc1ccc2c(c1)C(=O)CC(c1ccc3c(c1)OCCO3)O2 (configuration not stated)	inactive
